Test results taken from PubChem BioAssay (EPA / NIEHS).
Inconclusive results are not listed. The source made the active and inactive calls. How the source made its calls, unless noted: active means hit-call score of the fitted dose curve at least 0.9, where 1 is the maximum; inactive means score below 0.9.

How the values were obtained:
[1] = ATG_Sox_CIS: Attagene CIS-FACTORIAL HepG2 Assay for human SRY-box transcription factor (SOX) (AID 2282960); conditions: HepG2 Attagene cis-factorial SOX reporter, mRNA; actives raise or lower the signal
Summary of the method: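 HepG2, cis reporter units, 24 h exposure. Reporter mRNA: RT-PCR → FAM labelling → HpaI → CE fluorescence. Bidirectional fit vs DMSO.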

[2] = target: Transcription factor Sp1 (Homo sapiens) (UniProt P08047); assay: ATG_Sp1_CIS: Attagene CIS-FACTORIAL HepG2 Assay for human Specificity Protein 1 (Sp1) (AID 2282961); conditions: HepG2 Sp1 cis-reporter transcription, actives raise or lower the signal
Summary of the method: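 Liver-derived HepG2 cells, cis-element reporter library, 24 h treatment; RNA isolated, cDNA amplified with reporter-specific primers, FAM-labeled fragments sized on capillary analyzer. DMSO baseline, bidirectional curve fit.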

[3] = ATG_SREBP_CIS: Attagene CIS-FACTORIAL HepG2 Assay for human Sterol Regulatory Element Binding (SREBP) (AID 2282962); conditions: HepG2 Attagene cis-factorial SREBP reporter, mRNA; actives raise or lower the signal
Summary of the method: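 mRNA induction of transfected cis-promoter reporters in HepG2 cells, 24 h post-dose. Detection: RT-PCR with 6-FAM-labelled products, HpaI digest, capillary electrophoresis. DMSO served as negative control and baseline.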

[4] = target: Signal transducer and activator of transcription 3 (Homo sapiens) (UniProt P40763); assay: ATG_STAT3_CIS: Attagene CIS-FACTORIAL HepG2 Assay for human Signal Transducer and Activator of Transcription 3 (STAT3) (AID 2282963); conditions: HepG2, Attagene cis-factorial STAT3 reporter transcription; actives raise or lower the signal
Summary of the method: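 HepG2 cells transiently transfected with multiple cis-element-driven reporter units report endogenous transcription factor activity. After 24 h compound exposure, reporter mRNA is measured by RT-PCR, 6-FAM labelling, HpaI digestion and capillary electrophoresis. Fitted bidirectionally versus DMSO.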

[5] = ATG_TA_CIS: Attagene CIS-FACTORIAL HepG2 Assay for human TA Basal Promoter (AID 2282964); conditions: HepG2 Attagene CIS-factorial TA basal promoter reporter; actives raise or lower the signal
Summary of the method: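 Fluorescence from labelled RT-PCR reporter fragments, separated by capillary electrophoresis, gives the signal. Cells: HepG2 transiently carrying multiple reporter units, 24 h chemical dosing. Gain or loss relative to DMSO.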

[6] = ATG_TCF_b_cat_CIS: Attagene CIS-FACTORIAL HepG2 Assay for human T-Cell-Factor with beta-catenin (TCF/b-cat) (AID 2282965); conditions: HepG2 TCF/beta-catenin cis-reporter transcription, actives raise or lower the signal
Summary of the method: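 HepG2, transient MRTU transfection, cis-element-driven reporters (endogenous TFs). 24 h compound exposure. Readout: reporter mRNA by RT-PCR + 6-FAM primer extension, HpaI digest, capillary electrophoresis. Gain/loss fit vs DMSO baseline.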

[7] = ATG_TAL_CIS: Attagene CIS-FACTORIAL HepG2 Assay for human TAL Basal Promoter (AID 2282966); conditions: HepG2 Attagene cis-factorial TAL promoter reporter; actives raise or lower the signal;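 further: background control endpoint measuring basal TAL promoter reporter mRNA not a specific factor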
Summary of the method: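 Steps: transfect HepG2 with multiple reporter transcription units; dose 24 h; isolate RNA, reverse-transcribe, PCR-amplify, label with 6-FAM, digest with HpaI; resolve by capillary electrophoresis. Bidirectional fitting against DMSO baseline.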

[8] = ATG_TGFb_CIS: Attagene CIS-FACTORIAL HepG2 Assay for human Transforming Growth Factor (TGF) (AID 2282967); conditions: HepG2 Attagene CIS TGFb reporter, mRNA transcription; actives raise or lower the signal
Summary of the method: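 Bidirectional fitting relative to DMSO gave the endpoint. Underlying data: reporter mRNA from HepG2 cells carrying transiently transfected cis-regulated reporter constructs, harvested 24 h after dosing and analyzed by RT-PCR and capillary electrophoresis.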

[9] = ATG_VDRE_CIS: Attagene CIS-FACTORIAL HepG2 Assay for human Vitamin D Receptor Element (VDRE) (AID 2282968); conditions: HepG2 VDRE cis-reporter transcription, actives raise or lower the signal
Summary of the method: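 Transiently transfected HepG2 cells carrying cis-regulated reporter transcription units were exposed for 24 h. Reporter mRNA was measured by RT-PCR with fluorescent labelling and capillary electrophoresis, and fitted in both directions against DMSO.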

[10] = target: Estrogen receptor (Homo sapiens) (UniProt P03372); assay: ATG_ERa_TRANS: Attagene TRANS-FACTORIAL HepG2 Assay for human Estrogen Receptor alpha (ERa) (AID 2282970; active means hit-call score of the fitted dose curve at least 0.9, where 1 is the maximum); conditions: HepG2 Attagene TRANS ERa GAL4 reporter, mRNA
Summary of the method: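 Multiplexed cell-based reporter format in HepG2: chimeric ERa-Gal4 protein drives GAL4-UAS reporter transcription. Fluorescent reporter mRNA quantified by capillary electrophoresis 24 hours after dosing; endpoint fitted as signal gain against DMSO.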

[11] = target: Steroid hormone receptor ERR1 (Homo sapiens) (UniProt P11474); assay: ATG_ERRa_TRANS: Attagene TRANS-FACTORIAL HepG2 Assay for human Estrogen-Related Receptor alpha (ERRa) (AID 2282971; active means hit-call score of the fitted dose curve at least 0.9, where 1 is the maximum); conditions: HepG2 Attagene TRANS reporter, ERRa transactivation
Summary of the method: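 Signal gain relative to DMSO for an ERRa-Gal4 chimeric receptor, read as reporter mRNA by RT-PCR/capillary electrophoresis. Human HepG2 liver cells, transient multiplex reporter transfection, 24 h chemical exposure.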

[12] = target: X-box-binding protein 1 (Homo sapiens) (UniProt P17861); assay: ATG_Xbp1_CIS: Attagene CIS-FACTORIAL HepG2 Assay for human X-box Binding Protein 1 (XBP1) (AID 2282972); conditions: HepG2 XBP1 cis-element reporter, Attagene multiplex; actives raise or lower the signal
Summary of the method: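 Fluorescence-labelled cDNA fragments from reporter transcripts, separated by capillary electrophoresis, give the signal. Source: HepG2 cells transfected with promoter-driven reporter units, harvested 24 h post-dose. DMSO served as reference for bidirectional curve fitting.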

[13] = ATG_M_19_TRANS: Attagene TRANS-FACTORIAL HepG2 Assay for M19 Transcription Factor (Internal Marker) (AID 2282974; active means hit-call score of the fitted dose curve at least 0.9, where 1 is the maximum); conditions: HepG2 Attagene TRANS-FACTORIAL M19 internal marker reporter
Summary of the method: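 Transfected HepG2 (GAL4-UAS MRTUs), 24 h compound, TriZol RNA, DNase-treated RT, reporter PCR, FAM label, HpaI digest, CE fluorescence; gain vs DMSO.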

[14] = ATG_GAL4_TRANS: Attagene TRANS-FACTORIAL HepG2 Assay for GAL4 (Internal Marker) (AID 2282976; active means hit-call score of the fitted dose curve at least 0.9, where 1 is the maximum); conditions: HepG2 Attagene TRANS GAL4 internal marker reporter
Summary of the method: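 Liver HepG2 line bearing multiplexed GAL4-UAS reporter constructs; 24 h chemical treatment. Transcripts were quantified as fluorescent fragments on capillary electrophoresis after RT-PCR and HpaI cut, with activity fitted upward from DMSO.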

[15] = target: Estrogen-related receptor gamma (Homo sapiens) (UniProt P62508); assay: ATG_ERRg_TRANS: Attagene TRANS-FACTORIAL HepG2 Assay for human Estrogen-Related Receptor gamma (ERRg) (AID 2282977; active means hit-call score of the fitted dose curve at least 0.9, where 1 is the maximum;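 further: hits increase reporter signal over DMSO so potencies reflect activators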); conditions: HepG2 Attagene TRANS reporter, ERRg transactivation
Summary of the method: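 HepG2 cells transiently transfected with multiplexed GAL4-UAS reporter units driven by chimeric NR-Gal4 proteins; 24 h exposure. Reporter mRNA quantified by RT-PCR, fluorescent labelling, HpaI digestion and capillary electrophoresis; gain of signal vs DMSO.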

[16] = target: Glucocorticoid receptor (Homo sapiens) (UniProt P04150); assay: ATG_GR_TRANS: Attagene TRANS-FACTORIAL HepG2 Assay for human Glucocorticoid Receptor (GR) (AID 2282978; active means hit-call score of the fitted dose curve at least 0.9, where 1 is the maximum;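 further: activators score as hits since higher reporter transcript over DMSO is fitted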); conditions: HepG2 Attagene TRANS GR reporter, mRNA transcription
Summary of the method: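 After 24 h incubation with test chemical, transfected HepG2 cells were lysed for RNA; reporter cDNA was amplified, FAM-labelled, HpaI-digested and sized on a capillary analyser. Signal gain relative to DMSO was scored.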

[17] = target: Bile acid receptor (Homo sapiens) (UniProt Q96RI1); assay: ATG_FXR_TRANS: Attagene TRANS-FACTORIAL HepG2 Assay for Farnesoid X Receptor (FXR) (AID 2282979; active means hit-call score of the fitted dose curve at least 0.9, where 1 is the maximum;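 further: hits raise reporter mRNA above DMSO so AC50 marks FXR activation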); conditions: HepG2 Attagene TRANS FXR-GAL4 reporter transcription
Summary of the method: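 After 24 h chemical treatment of transfected HepG2 cells, GAL4-UAS reporter transcripts driven by an exogenous FXR-GAL4 fusion were measured by RT-PCR and capillary electrophoresis. Increases over DMSO were fitted.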

[18] = target: Nuclear receptor subfamily 1 group I member 3 (Homo sapiens) (UniProt Q14994); assay: ATG_CAR_TRANS: Attagene TRANS-FACTORIAL HepG2 Assay for human Constitutive Androstane Receptor (CAR) (AID 2282969; active means hit-call score of the fitted dose curve at least 0.9, where 1 is the maximum;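 further: activators raise reporter mRNA above DMSO so AC50 marks induction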); conditions: HepG2 Attagene TRANS-FACTORIAL CAR reporter
Summary of the method: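 HepG2 cells transiently transfected with GAL4-UAS reporter units; TRANS format reads activity of exogenous chimeric NR-Gal4 protein. After 24 h dosing, reporter mRNA quantified by RT-PCR, 6-FAM labelling and capillary electrophoresis; gain of signal fitted against DMSO.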

[19] = target: Oxysterols receptor LXR-alpha (Homo sapiens) (UniProt Q13133); assay: ATG_LXRa_TRANS: Attagene TRANS-FACTORIAL HepG2 Assay for human Liver X Receptor alpha (LXRa) (AID 2282980; active means hit-call score of the fitted dose curve at least 0.9, where 1 is the maximum); conditions: HepG2 Attagene TRANS reporter, LXRa transactivation
Summary of the method: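 In this multiplexed TRANS system, compounds act on HepG2 cells carrying GAL4-UAS reporter units and a receptor-GAL4 fusion for 24 h. Induced reporter RNA is amplified, fluorescently labelled and sized by capillary electrophoresis, with DMSO as baseline.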

Measured: AC50

Estrogen-related receptor gamma (Homo sapiens), sequence (P62508 whole entry, looked up, the tested form may be a part): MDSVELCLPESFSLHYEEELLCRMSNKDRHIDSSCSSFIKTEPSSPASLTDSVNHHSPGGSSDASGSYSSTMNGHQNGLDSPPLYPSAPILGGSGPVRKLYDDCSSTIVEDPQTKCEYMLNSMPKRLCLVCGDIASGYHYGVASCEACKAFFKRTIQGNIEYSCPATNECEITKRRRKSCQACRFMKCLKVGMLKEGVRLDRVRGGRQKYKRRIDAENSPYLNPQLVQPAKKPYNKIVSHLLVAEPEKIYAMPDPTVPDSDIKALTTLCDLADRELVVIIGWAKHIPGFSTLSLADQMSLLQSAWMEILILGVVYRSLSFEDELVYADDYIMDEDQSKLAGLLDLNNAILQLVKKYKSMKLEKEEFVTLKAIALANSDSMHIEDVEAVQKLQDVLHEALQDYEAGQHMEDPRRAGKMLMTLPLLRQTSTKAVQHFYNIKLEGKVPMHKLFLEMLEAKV
X-box-binding protein 1 (Homo sapiens), sequence (P17861 whole entry, looked up, the tested form may be a part): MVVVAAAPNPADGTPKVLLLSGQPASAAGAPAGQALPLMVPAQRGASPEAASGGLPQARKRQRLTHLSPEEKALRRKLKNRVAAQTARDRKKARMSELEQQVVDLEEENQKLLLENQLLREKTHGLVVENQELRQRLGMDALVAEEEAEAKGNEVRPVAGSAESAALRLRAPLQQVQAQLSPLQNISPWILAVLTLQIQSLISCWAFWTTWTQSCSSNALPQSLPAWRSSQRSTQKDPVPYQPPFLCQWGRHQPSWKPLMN
Bile acid receptor (Homo sapiens), sequence (Q96RI1 whole entry, looked up, the tested form may be a part): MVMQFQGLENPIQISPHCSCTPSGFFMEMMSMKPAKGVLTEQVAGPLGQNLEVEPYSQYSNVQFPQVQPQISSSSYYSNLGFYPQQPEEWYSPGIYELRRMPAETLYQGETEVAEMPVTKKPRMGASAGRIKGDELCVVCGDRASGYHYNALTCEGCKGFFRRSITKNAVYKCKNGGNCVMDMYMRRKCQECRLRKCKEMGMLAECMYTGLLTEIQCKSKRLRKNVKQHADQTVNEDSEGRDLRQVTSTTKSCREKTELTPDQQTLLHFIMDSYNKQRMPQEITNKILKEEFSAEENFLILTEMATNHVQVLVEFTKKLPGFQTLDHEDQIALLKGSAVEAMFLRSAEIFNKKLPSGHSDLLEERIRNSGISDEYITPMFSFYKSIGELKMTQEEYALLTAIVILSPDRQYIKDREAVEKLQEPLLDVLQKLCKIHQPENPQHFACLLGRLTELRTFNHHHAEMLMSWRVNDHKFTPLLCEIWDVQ
Signal transducer and activator of transcription 3 (Homo sapiens), sequence (P40763 whole entry, looked up): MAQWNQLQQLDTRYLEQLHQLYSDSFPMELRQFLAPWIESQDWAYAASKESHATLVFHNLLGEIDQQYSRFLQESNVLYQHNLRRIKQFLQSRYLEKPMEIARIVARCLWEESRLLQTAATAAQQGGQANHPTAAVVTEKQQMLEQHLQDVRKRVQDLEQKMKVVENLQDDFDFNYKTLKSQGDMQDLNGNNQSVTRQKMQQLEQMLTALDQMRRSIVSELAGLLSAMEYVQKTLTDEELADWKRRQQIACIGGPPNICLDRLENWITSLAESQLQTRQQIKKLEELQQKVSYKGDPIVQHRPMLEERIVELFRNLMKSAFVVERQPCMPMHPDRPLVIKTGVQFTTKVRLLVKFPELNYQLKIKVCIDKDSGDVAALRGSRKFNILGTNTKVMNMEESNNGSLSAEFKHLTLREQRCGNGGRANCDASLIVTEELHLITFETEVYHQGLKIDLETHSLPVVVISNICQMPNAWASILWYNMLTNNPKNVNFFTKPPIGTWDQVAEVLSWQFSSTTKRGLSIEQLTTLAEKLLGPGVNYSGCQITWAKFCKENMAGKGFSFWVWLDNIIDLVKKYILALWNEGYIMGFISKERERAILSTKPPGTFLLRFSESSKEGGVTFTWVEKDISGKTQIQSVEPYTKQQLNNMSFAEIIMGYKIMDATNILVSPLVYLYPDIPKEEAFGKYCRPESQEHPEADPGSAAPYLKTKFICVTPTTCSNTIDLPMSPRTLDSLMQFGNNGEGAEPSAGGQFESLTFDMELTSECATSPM
Estrogen receptor (Homo sapiens), sequence (P03372 whole entry, looked up, the tested form may be a part): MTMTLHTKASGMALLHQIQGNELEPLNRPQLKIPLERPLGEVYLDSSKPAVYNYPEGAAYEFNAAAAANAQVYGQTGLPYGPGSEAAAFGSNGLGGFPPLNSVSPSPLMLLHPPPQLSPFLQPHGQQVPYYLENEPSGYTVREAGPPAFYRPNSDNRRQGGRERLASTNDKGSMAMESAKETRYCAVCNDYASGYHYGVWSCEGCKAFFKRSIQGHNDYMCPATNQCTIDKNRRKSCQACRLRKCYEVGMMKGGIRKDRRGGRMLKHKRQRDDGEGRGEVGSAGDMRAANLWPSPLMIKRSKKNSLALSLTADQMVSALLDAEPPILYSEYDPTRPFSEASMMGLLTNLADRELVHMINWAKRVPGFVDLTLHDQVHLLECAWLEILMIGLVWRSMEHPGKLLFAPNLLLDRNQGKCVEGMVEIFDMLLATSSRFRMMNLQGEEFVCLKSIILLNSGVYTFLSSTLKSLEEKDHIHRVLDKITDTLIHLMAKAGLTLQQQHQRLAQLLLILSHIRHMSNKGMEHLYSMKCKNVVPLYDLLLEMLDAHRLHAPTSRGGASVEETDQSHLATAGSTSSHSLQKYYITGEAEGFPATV
Oxysterols receptor LXR-alpha (Homo sapiens), sequence (Q13133 whole entry, looked up, the tested form may be a part): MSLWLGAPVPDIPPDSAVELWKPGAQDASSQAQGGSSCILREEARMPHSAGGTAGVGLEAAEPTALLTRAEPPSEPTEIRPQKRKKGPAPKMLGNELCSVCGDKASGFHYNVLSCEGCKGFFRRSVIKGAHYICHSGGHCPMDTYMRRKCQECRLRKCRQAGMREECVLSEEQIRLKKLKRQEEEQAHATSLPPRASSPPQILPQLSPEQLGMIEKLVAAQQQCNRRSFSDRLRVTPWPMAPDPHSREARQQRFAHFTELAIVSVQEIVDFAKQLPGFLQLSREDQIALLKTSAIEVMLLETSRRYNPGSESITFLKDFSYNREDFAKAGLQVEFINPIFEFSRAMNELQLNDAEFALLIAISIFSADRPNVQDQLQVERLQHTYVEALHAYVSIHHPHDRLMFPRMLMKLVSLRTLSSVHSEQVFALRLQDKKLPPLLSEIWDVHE
Transcription factor Sp1 (Homo sapiens), sequence (P08047 whole entry, looked up, the tested form may be a part): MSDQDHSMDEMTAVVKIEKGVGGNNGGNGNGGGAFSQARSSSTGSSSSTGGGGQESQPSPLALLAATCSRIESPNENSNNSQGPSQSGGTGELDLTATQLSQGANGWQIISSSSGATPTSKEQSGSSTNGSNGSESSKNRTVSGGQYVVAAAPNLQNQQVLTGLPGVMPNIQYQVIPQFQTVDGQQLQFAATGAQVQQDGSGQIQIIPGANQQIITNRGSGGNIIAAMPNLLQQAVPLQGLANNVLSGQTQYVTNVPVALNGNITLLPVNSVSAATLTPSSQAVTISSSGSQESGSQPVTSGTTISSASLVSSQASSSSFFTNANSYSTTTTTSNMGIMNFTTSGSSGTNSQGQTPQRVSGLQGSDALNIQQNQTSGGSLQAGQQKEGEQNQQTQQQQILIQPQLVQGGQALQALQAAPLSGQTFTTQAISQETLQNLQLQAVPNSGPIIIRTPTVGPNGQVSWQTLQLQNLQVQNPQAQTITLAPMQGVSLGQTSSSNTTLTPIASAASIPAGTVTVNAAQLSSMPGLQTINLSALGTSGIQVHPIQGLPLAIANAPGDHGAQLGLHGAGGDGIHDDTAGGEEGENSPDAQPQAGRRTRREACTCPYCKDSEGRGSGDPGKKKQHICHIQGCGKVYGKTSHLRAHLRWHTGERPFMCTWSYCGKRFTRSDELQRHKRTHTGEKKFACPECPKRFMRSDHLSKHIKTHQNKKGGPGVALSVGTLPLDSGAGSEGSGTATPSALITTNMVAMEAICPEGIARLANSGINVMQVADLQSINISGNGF
Nuclear receptor subfamily 1 group I member 3 (Homo sapiens), sequence (Q14994 whole entry, looked up, the tested form may be a part): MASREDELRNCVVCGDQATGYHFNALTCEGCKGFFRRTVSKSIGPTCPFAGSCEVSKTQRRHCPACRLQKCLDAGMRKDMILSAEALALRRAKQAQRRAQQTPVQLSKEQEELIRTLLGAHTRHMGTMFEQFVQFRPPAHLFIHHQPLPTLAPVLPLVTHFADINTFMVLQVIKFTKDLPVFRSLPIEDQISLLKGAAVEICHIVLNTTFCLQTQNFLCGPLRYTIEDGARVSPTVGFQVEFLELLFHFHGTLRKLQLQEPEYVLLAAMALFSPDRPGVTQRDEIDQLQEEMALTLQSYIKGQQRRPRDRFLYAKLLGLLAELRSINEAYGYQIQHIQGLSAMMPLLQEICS
Steroid hormone receptor ERR1 (Homo sapiens), sequence (P11474 whole entry, looked up, the tested form may be a part): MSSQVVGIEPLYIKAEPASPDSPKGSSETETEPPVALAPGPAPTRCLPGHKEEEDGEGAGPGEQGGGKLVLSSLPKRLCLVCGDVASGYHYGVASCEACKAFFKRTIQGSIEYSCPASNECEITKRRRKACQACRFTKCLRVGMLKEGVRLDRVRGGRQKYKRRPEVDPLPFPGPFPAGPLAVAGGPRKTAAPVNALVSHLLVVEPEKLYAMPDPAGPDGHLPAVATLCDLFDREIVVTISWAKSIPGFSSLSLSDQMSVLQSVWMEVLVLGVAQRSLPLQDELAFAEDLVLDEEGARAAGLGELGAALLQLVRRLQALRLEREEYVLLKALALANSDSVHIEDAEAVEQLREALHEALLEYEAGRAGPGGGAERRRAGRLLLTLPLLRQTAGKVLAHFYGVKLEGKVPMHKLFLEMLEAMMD

O=c1[nH]c2ccccc2n1C1CCN(CCCC(c2ccc(F)cc2)c2ccc(F)cc2)CC1
active: [3] 3.71 µM
inactive: [1] | [2] | [4] | [5] | [6] | [7] | [8] | [9] | [10] | [11] | [12] | [13] | [14] | [15] | [16] | [17]

Cc1ccccc1OP(=O)(Oc1ccccc1C)Oc1ccccc1C
inactive: [1] | [3] | [4] | [5] | [6] | [7] | [18] | [11] | [13] | [16] | [17] | [19]
active: [2] 71.8 µM | [8] 56.1 µM | [9] 0.533 µM | [10] 1.3 µM | [12] 56.1 µM

C1CN2CCN1CC2
inactive: [1] | [2] | [3] | [4] | [5] | [6] | [7] | [8] | [9] | [18] | [13] | [14]

BrCc1ccc(Br)cc1
inactive: [1] | [2] | [3] | [4] | [5] | [6] | [7] | [8] | [9] | [18] | [14] | [17]

N#Cc1ccccc1N
inactive: [1] | [2] | [3] | [4] | [5] | [6] | [7] | [8] | [9] | [18] | [10] | [11] | [13] | [14] | [15] | [17]

O=S(=O)(C(Cl)(Cl)Cl)C(Cl)(Cl)Cl
active: [1] 11.1 µM | [2] 11.1 µM | [3] 16.8 µM | [5] 16.9 µM | [6] 7.46 µM | [9] 16.7 µM | [12] 15.4 µM
inactive: [4] | [7] | [8] | [10] | [13] | [14] | [17] | [19]

OC(Cc1ccccc1Cl)(Cn1cncn1)C1(Cl)CC1 (centres undefined)
inactive: [1] | [2] | [3] | [4] | [5] | [6] | [7] | [8] | [18] | [11] | [12] | [13] | [15] | [17] | [19]
active: [9] 26 µM | [10] 13.7 µM

CC(C)(c1ccccc1)c1cc(-n2nc3ccccc3n2)c(O)c(C(C)(C)c2ccccc2)c1
inactive: [1] | [2] | [3] | [4] | [5] | [6] | [7] | [8] | [9] | [18] | [10] | [12] | [19]
